Shown are actives, neighbours in structure and some others; about 7.3% of the full set was active somewhere.
Tau ThT inhib – blocks human tau fibril formation measured by thioflavin T. 270,000 compounds, 2.1% hits. P10636. Potency, µM (top dose mostly 57.4 µM), without a hit: top-dose activity, negative = inhibition, hits mostly inhibitors. recombinant tau K18 P301L, heparin-induced fibrillization, ThT fluorescence; also: nearly all actives have a fitted effect of over 55% in size
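In this qHTS, human K18 P301L tau is incubated with compound and heparin for 6 hr at 37 C, and Thioflavin T fluorescence then reports fibril load.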
VP16 counter – inhibits Gal4-VP16 luciferase reporter, ROR gamma counter-screen. Drosophila S2 Gal4-VP16 UAS-luciferase, luminescence, 20 h. Potency, µM (highest dose often 53.6 µM), without a hit: at the top dose activity, negative = inhibition, actives largely listed as inhibitors. 310,000 compounds, 3.5% hits. AID 2546;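 also: Gal4-VP16 expression switched on by copper sulfate through the metallothionein promoter; nearly all actives have a fitted effect of over 50% in size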
Tau fluor cs – counter-screen for tau fibril formation inhibitors | tau K18 P301L Alexa594 fluorescence, heparin fibrillization | Potency, µM (doses to about 57.7 µM), for the others: top-dose activity change, negative = decrease | 280,000 compounds, 0.93% hits | AID 1463; also: nearly all actives have a fitted effect of over 55% in size
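Human tau K18 P301L (15 uM unlabeled, 0.24 uM Alexa 594-labeled) in 100 mM sodium acetate pH 7 with 20 uM heparin, 6 hr at 37 C. ThT 30 uM added, 1 hr ambient; Alexa 594 FP and total fluorescence read at 555/632 nm.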
Tau fibril FP – tau fibrillization inhibition (FP). Potency, µM (highest dose often 57.7 µM), without a hit: at the top dose activity, negative = inhibition, actives largely listed as inhibitors. K18 P301L tau heparin fibrillization, Alexa594 FP, 6 h. P10636. AID 1468. 280,000 compounds, 0.39% hits; also: nearly all actives have a fitted effect of over 55% in size
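Quantitative HTS format: compounds meet 15 uM recombinant K18 P301L tau and Alexa 594-tau tracer in 100 mM sodium acetate pH 7; 20 uM heparin triggers fibrillization at 37 C over 6 hr; FP gives the signal.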
RORg inh – inhibitors of mouse ROR gamma transcriptional activity | Drosophila S2 Gal4-RORgamma UAS-luciferase reporter, 20 h | Potency, µM (top dose mostly 53.6 µM), for inactives: at the top dose activity change, negative = inhibition, most hits filed as inhibitors | 310,000 compounds, 5.4% hits | AID 2551; also: nearly all actives have a fitted effect of over 60% in size
Target sequence (P51450 whole entry, looked up, the tested form may be a part): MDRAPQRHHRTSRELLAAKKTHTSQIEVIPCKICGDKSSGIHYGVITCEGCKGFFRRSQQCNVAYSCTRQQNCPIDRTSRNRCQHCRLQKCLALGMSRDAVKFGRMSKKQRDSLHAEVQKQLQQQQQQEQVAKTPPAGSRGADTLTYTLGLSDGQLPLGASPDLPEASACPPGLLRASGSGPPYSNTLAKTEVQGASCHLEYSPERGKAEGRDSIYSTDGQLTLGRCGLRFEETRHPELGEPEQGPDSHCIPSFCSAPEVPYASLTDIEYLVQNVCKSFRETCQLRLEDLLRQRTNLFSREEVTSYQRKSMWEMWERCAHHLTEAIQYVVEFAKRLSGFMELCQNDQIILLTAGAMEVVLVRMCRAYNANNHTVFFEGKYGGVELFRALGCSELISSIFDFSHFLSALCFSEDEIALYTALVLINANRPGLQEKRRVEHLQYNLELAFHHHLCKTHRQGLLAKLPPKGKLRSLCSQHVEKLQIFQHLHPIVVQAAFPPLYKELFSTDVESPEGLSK
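Using a luciferase readout, inhibitors were identified by reduced reporter activity in Drosophila cells coexpressing a copper-inducible Gal4–ROR gamma fusion and UAS-driven Photinus luciferase, incubated 20 hr after 700 uM copper sulfate.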
Numbers without * were called inactive; u = inconclusive; x = no result given; ! = not confirmed by another sample; [ ] = another dose, or the depositor's remark. Calls follow the shape of the dose curve; as a rule, active = well fitted curve in the direction sought with a large enough effect; inconclusive = small, poorly fitted or top-dose-only effect, or another doubt; inactive = no such curve, though single readings can be large; an effect the other way counts as inactive or inconclusive. % is scaled to controls: 0 for no effect and ±100 for the full control effect; potency is read from the fitted curve at half-maximal effect.

SMILES	Tau ThT inhib	VP16 counter	Tau fluor cs	Tau fibril FP	RORg inh
CN(C)C(=S)Nc1cccc(C(F)(F)F)c1	-10%	4%	-11%	-4%	-37%
S=c1[nH]nc(-c2ccco2)n1/N=C/C(Cl)=C/c1ccccc1	14µM*	11µM*	u	u	4µM*
Cc1nn(C)cc1CN1CCCC(C(=O)c2ccc(-c3ccccc3)cc2)C1 (centres undefined)	-1%	1%	-2%	8%	-18%
CC(C)Sc1nc2ccccc2n1CC(=O)O	5%	-5%	-2%	4%	33%
CC(/C=N\NC(=O)c1cc(C)oc1C)=C\c1ccccc1	u	u	-15%	-2%	6.3µM*
CCN(CC)C(=O)c1cc([N+](=O)[O-])cc2c1-c1ccc([N+](=O)[O-])cc1C2=C(C#N)C#N	32µM*	20µM*	u	u	u
CC1=NN(c2ccccc2)C(=O)/C1=C\N(O)c1ccccc1	x	1%	x	x	18%
COc1ccc(C(=O)Cn2c(C)nc([N+](=O)[O-])c2Br)cc1	u	u	-16%	-4%	-32%
CC1(C)NC(=O)N(c2ccc([N+](=O)[O-])c(C(F)(F)F)c2)C1=O	3%	16µM*!	-4%	0%	u
CCOC(=O)Cc1csc(NC(=O)c2sc3nc4c(C)cc(C)cc4cc3c2N)n1	16µM*	-5%[0.365 µM]	u	3%	-27%
O=S(=O)(NCc1nnc2c(C(F)(F)F)cc(Cl)cn12)c1ccccc1	x	-1%	x	x	-22%
O=C(Oc1cccnc1)c1ccc([N+](=O)[O-])cc1	u	5%	8.9µM*[quencher]	12%	-11%
CCOc1ccc(/C=C/c2nc(C#N)c(Nc3ccc(OCC)cc3)o2)cc1	-22%	x	-14%	11%	x
O=C(Nc1nc2ccc(F)cc2s1)C1CCN(S(=O)(=O)c2cc([N+](=O)[O-])ccc2Cl)CC1	u	5µM*	7.1µM*[quencher]	u	u
Cc1c(C(=O)N/N=C/c2ccccc2)[nH]c2ccc(Cl)cc12	u	u	u	u	18µM*
O=C(NC1CC1)c1ccc(Cn2c(SCc3ccccc3F)nc3cccnc32)cc1	3%	x	1%	-3%	x
O=C(/C=C/c1ccc(-c2ccccc2[N+](=O)[O-])o1)c1ccc(Br)cc1	7.9µM*	2%[0.365 µM]	u	-5%	2%
Cc1ccc(-c2cnc3n2CCCCC3)cc1	-2%	-15%	5%	7%	3.5µM*
COc1ccccc1NC(=S)N(CCc1ccc(OC)c(OC)c1)Cc1ccccn1	-10%	17%[10 µM]	-19%	4%	11µM*
Cc1cccnc1N(C(=O)Nc1cccc(Cl)c1)C1=NCC(C)(C)S1	-6%	-25%	-16%	-15%	11µM*
Cc1nc(NC(=S)NC(=O)COc2ccccc2Cl)ccc1Br	-12%	7.1µM*	2%	-12%	7.1µM*
Cc1ccc(NC2=Nc3ccccc3CC2)cc1	-16%	u	-4%	5%	11µM*
Cn1c(=S)[nH]c2sc3c(c2c1=O)CCC(C(C)(C)C)C3 (centres undefined)	x	1µM*	x	x	0.32µM*
Cc1cc(Br)ccc1N=C1NC(=O)CS1	x	1%	x	x	2%
Cc1cc2ccccc2n1CCNC(=O)c1cccs1	u	14µM*	-21%	-3%	13µM*
CCn1c(SCC(=O)NNC(=S)Nc2ccccc2)nnc1-c1ccc(Cl)cc1	-5%	1.3µM*	-2%	3%	4µM*
COc1ccc(CNC(=O)Cn2c(-c3ccccc3)cc(C(C)=O)c2C)cc1OC	-11%	x	-13%	-7%	x
CCOC(=O)C1CCN(c2nc3c(S(=O)(=O)c4ccccc4)nnn3c3ccsc23)CC1	-3%	x	-19%	2%	x
COC(=O)c1ccc(NC(=O)CCS(=O)(=O)c2ccc(C)cc2)cc1	x	u	x	x	3%
O=C(Nc1nncs1)c1cccc(S(=O)(=O)N2CCc3ccccc32)c1	2%	7%	-10%	-7%	-9%
